Data as given in PubChem BioAssay (NCATS).
Results filed as inconclusive are left out. Unmarked numbers belong to inactive results. Activity calls are given as the source filed them. The call rests on the fitted dose curve; in most records, active means well fitted cell-killing curve with a large enough effect; inconclusive means small, poorly fitted or top-dose-only effect; inactive means flat fitted curve, though single readings scatter. Peptide text beside a SMILES is read from it. * marks the point of attachment. Cbz = O=C(OCc1ccccc1)*

Test: Quantitative highthroughput screen to assess conditional lethalithy of NOMO1 cells grown in RPMI1640 with dialyzed fetal bovine serum (RPMI+ds) (AID 1963877); further: nearly all actives have a fitted effect of over 30% in size;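 on viability: 100% = DMSO control wells and 0% = empty wells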
Conditions: NOMO1 in RPMI+dialyzed FBS viability, ATP luminescence, 48 h; series mostly up to 45.8 µM; viability: at the top concentration
How it was run: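 Each medium arm—HPLM with 10% dialyzed FBS, or RPMI1640 with 5 mM glucose and 10% untreated or dialyzed FBS—was screened against an 11-point, 3-fold compound titration for 48 h at 37 °C, with CellTiter-Glo luminescence as endpoint.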
Potency means the concentration at half of the fitted maximal effect.

Compound | viability | Potency
O=C1CCCC2=C1C(c1[nH]ncc1Cl)N=C(Nc1nc3ccccc3o1)N2 (stereo not given) | 76.3% | 
CCN1CCN(c2ccc(Nc3cc(N(C)C(=O)Nc4c(Cl)c(OC)cc(OC)c4Cl)ncn3)cc2)CC1 |  | 7.43 µM (active)
C[N+](C)(C)CC(=O)O | 96.7% | 
COCCCN1CCC(NC(=O)c2cc(Cl)c(N)c3c2OCC3)CC1 | 76.9% | 
CNC(=O)c1ccc(Nc2ncc(C(F)(F)F)c(NCc3nccnc3N(C)S(C)(=O)=O)n2)cc1 | 95% | 
O=C1NC(=O)C(c2cnc3ccccn23)=C1c1cn2c3c(cccc13)CN(C(=O)N1CCOCC1)CC2 | 111% | 
Cc1cc2c(s1)Nc1ccccc1N=C2N1CCN(C)CC1 | 88.3% | 
CC1Cc2ccccc2N1NC(=O)c1ccc(Cl)c(S(N)(=O)=O)c1 (stereo not given) | 89.4% | 
Nc1[nH]c(=O)ncc1F | 74.8% | 
CC1(C)O[C@H]2CC(=O)OC[C@]23[C@H]2CC[C@@]4(C)[C@H](c5ccoc5)OC(=O)[C@H]5O[C@]54[C@]2(C)C(=O)C[C@@H]13 | 99.8% | 
O=C(/C=C\n1cnc(-c2cc(C(F)(F)F)cc(C(F)(F)F)c2)n1)NNc1cnccn1 |  | 0.933 µM (active)
CCCc1cc(C(N)=S)ccn1 | 101% | 
C=C1C(=O)[C@@]23C(CC[C@@H]1[C@H]2O)[C@@]12CO[C@]3(O)[C@@H](O)[C@@H]1C(C)(C)CC[C@@H]2O (stereo not given in full) |  | 23.5 µM (active)
CCc1ccc(OCc2ccccc2C(=O)Nc2ccc3nc(C)cc(N)c3c2)cc1 |  | 8.33 µM (active)
CC(C)(C)c1nc2c3cc[nH]c(=O)c3c3cc(F)ccc3c2[nH]1 |  | 4.69 µM (active)
CO[C@@H]1C(N(C)C(=O)c2ccccc2)C[C@H]2O[C@]1(C)n1c3ccccc3c3c4c(c5c6ccccc6n2c5c31)C(=O)NC4=O (stereo not given in full) |  | 14.8 µM (active)
N#Cc1ccnc(Nc2cc(C3CCN(C4COC4)CC3)cc(N3CCC(F)(F)C3)n2)c1 |  | 13.2 µM (active)
CC1(C)CCC(c2ccc(Cl)cc2)=C(CN2CCN(c3ccc(C(=O)NS(=O)(=O)c4ccc(N[C@H](CCN5CCOCC5)CSc5ccccc5)c(S(=O)(=O)C(F)(F)F)c4)cc3)CC2)C1 |  | 0.264 µM (active)
CC(C)C[C@@H](C=O)NC(=O)[C@H](CC(C)C)NC(=O)[C@H](CC(C)C)NC(=O)OCc1ccccc1 (Cbz-Leu-Leu-Leu-aldehyde) |  | 2.09 µM (active)
CCCCS(=N)(=O)CCC(N)C(=O)O (stereo not given) | 94.4% | 

Compound | viability | Potency
O=C(O)CCNC(=O)c1ccc(N=Nc2ccc(O)c(C(=O)O)c2)cc1 | 93.3% | 
CC(O)(C#Cc1ccc2c(c1)N(c1nc(N)ncc1Cl)CC2)c1nccs1 (stereo not given) | 83.8% | 
CN1CCN(c2ccc(C(=O)Nc3n[nH]c4ccc(Cc5cc(F)cc(F)c5)cc34)c(NC3CCOCC3)c2)CC1 |  | 20.9 µM (active)
COc1c(C)cnc(Cn2cnc3c(Cl)nc(N)nc32)c1C |  | 0.662 µM (active)
CCN(c1ccccc1)c1cc(NC)[n+](C)c(C)n1 | 108% | 
CCCc1nn(C)c2c(=O)[nH]c(-c3cc(S(=O)(=O)N4CCN(C)CC4)ccc3OCC)nc12 | 94.9% | 
CC1CCN(c2cc(N3CCN(C)CC3)ccc2NC(=O)c2cc(C#N)c[nH]2)CC1 | 95.9% | 
C[C@H]1[C@@H](OC(=O)CCC(=O)O)O[C@@H]2O[C@@]3(C)CC[C@@H]4[C@H](C)CC[C@@H]1[C@@]24OO3 |  | 1.32 µM (active)
O=S(=O)(O)CCS |  | 0.833 µM (active)
COCCNCCCn1c(C(=O)CF)c(-c2ccc(C)cc2)c2c(N)ncnc21 | 114% | 
NCCCC(N)(C(=O)O)C(F)F (stereo not given) | 85.9% | 
Nc1[nH]nc2nnc(-c3c(-c4ccccc4)nn4ccccc34)cc12 |  | 2.64 µM (active)
COC(=O)C1C2CC3c4[nH]c5cc(OC)ccc5c4CCN3CC2CC(OC(=O)c2cc(OC)c(OC)c(OC)c2)C1OC (stereo not given) | 88.5% | 
Nc1nc2c(ncn2COC(CO)CO)c(=O)[nH]1 |  | 26.4 µM (active)
OC(CCN1CCCCC1)(c1ccccc1)C1CC2C=CC1C2 (stereo not given) | 95% | 
Cc1ccccc1-n1c(Cn2nc(-c3cccc(O)c3)c3c(N)ncnc32)nc2cccc(C)c2c1=O |  | 2.35 µM (active)
CCOc1ccccc1OCCNC(C)Cc1ccc(OC)c(S(N)(=O)=O)c1 (stereo not given) | 92.4% | 
Nc1nc(Nc2ccc(S(N)(=O)=O)cc2)nn1C(=O)c1c(F)cccc1F |  | 16.6 µM (active)
CNC(=O)c1nn(C)c2c1C(C)(C)Cc1cnc(Nc3ccc(N4CCN(C)CC4)cc3)nc1-2 |  | 14.8 µM (active)
Cc1ccc(C(=O)Nc2cccc(C(F)(F)F)c2)cc1-c1ccc2nc(NCCN3CCOCC3)ncc2c1 |  | 4.69 µM (active)
